Experimental data from ChEMBL document CHEMBL1201862, “PubChem BioAssay data set” (2004).
Among all 58,000 sequences or so, about 3,500 (6%) were called active. Rule as the data show it: active = GI50 up to about 1.1 µM and inactive = higher. Not all results are given here. Potency and affinity values are given separately.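 Cultured in 96-well plates, cells were exposed to test compound for 48 hours across five concentrations. GI50: concentration for 50% inhibition of growth.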

What follows are substances tested on SN12C (assay: NCI tumour cell line growth inhibition, 48 h).

Row | Substance | GI50 [µM]
1 | [Bis(aminomethyl)pentamethylenesilane]dichloropaltinum(II), CHEMBL2146202 | 1.87
2 | [Bis(aminomethyl)pentamethylenesilane]tetrachloropaltinum(IV), CHEMBL2146204 | 2
3 | [Bis(aminomethyl)tetramethylenesilane]tetrachloropaltinum(IV), CHEMBL2146189 | 2.64
4 | cis-Bis[[(trimethylsilyl)methyl]amino]tetrachloroplatinum(IV), CHEMBL2146191 | 13.1
5 | [Bis(aminomethyl)dimethylsilane]tetrachloroplatinum(IV), CHEMBL2146190 | 8.45
6 | mu-(1,7-nanodiamine-N,N')bis-(cis-aminedichloroplatimum (II)), CHEMBL2146215 | 0.387
7 | [Bis(aminomethyl)tetramethylenesilane]dichloropaltinum(II), CHEMBL2146205 | 23.9
8 | [Bis(aminomethyl)dimethylsilane]dichloroplatinum (II), CHEMBL2146201 | 32.4
9 | [Bis(aminomethyl)diethylsilane]tetrachloroplatinum(IV), CHEMBL2146203 | 2.34
10 | [Bis(aminomethyl)ethylmethylsilane]tetrachloroplatinum(IV), CHEMBL2146192 | 4.25
11 | CISPLATIN, CHEMBL11359 | 4.83
